Measured values as given in PubChem BioAssay AID1159580 (chemical genetic matrix, 2015).
Out of some 5,500 compounds screened, about 2,000 (36%) were called active. Not shown: some 18% with an inconclusive outcome. Cut-off read from the data, not from the text of the source: active = normalized growth mostly below about 0.91 (no sharp cut-off); inconclusive = no clear call, values can overlap the other calls; inactive = mostly above about 0.92. The list shows a part of the results.

Test: chemical genetic growth profiling, strain panel (AID 1159580);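 note: tested at 20 µM; growth read once vehicle control cultures reached saturation at 30 °C; 1 = growth at the plate median or of vehicle wells; lower values mean less growth of the strain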
Details: S. cerevisiae deletion strains, growth OD

Measured: normalized growth

CCc1cc2c(cc1-c1csc(C/C(N)=N\O)n1)C(C)(C)CCC2(C)C
inactive: locus YAR019C, strain CDC15, stronger effect = lower value 0.985 | locus YBL105C, strain PKC1, stronger effect = lower value 0.974 | locus YBR135W, strain CKS1, stronger effect = lower value 0.969 | locus YBR136W, strain MEC1, stronger effect = lower value 0.981 | locus YBR160W, strain CDC28, stronger effect = lower value 0.986 | locus YDL017W, strain CDC7, stronger effect = lower value 0.978 | locus YDL028C, strain MPS1, stronger effect = lower value 0.985 | locus YDL101C, strain DUN1, stronger effect = lower value 0.979 | locus YDL108W, strain KIN28, stronger effect = lower value 0.968 | locus YDL132W, strain cdc53, stronger effect = lower value 0.965 | locus YDL214C, strain PRR2, stronger effect = lower value 0.757 | locus YDR052C, strain DBF4, stronger effect = lower value 0.974 | locus YDR054C, strain cdc34, stronger effect = lower value 0.97 | locus YDR226W, strain ADK1, stronger effect = lower value 0.976 | locus YDR477W, strain SNF1, stronger effect = lower value 0.75 | locus YFL009W, strain cdc4, stronger effect = lower value 0.967 | locus YFL029C, strain CAK1, stronger effect = lower value 0.974 | locus YFR003C, strain YPI1, stronger effect = lower value 0.974 | locus YFR019W, strain FAB1, stronger effect = lower value 0.819 | locus YFR028C, strain CDC14, stronger effect = lower value 0.973 | locus YGR040W, strain KSS1, stronger effect = lower value 0.749 | locus YGR092W, strain DBF2, stronger effect = lower value 0.722 | locus YHR079C, strain IRE1, stronger effect = lower value 0.525 | locus YHR082C, strain KSP1, stronger effect = lower value 0.647 | locus YHR205W, strain SCH9, stronger effect = lower value 0.77 | locus YIL147C, strain SLN1, stronger effect = lower value 0.981 | locus YJL095W, strain BCK1, stronger effect = lower value 0.532 | locus YJL128C, strain PBS2, stronger effect = lower value 0.962 | locus YJL157C, strain FAR1, stronger effect = lower value 0.779 | locus YJR016C, strain ILV3, stronger effect = lower value 0.965 | locus YJR066W, strain TOR1, stronger effect = lower value 0.666 | locus YKL067W, strain YNK1, stronger effect = lower value 0.755 | locus YKL193C, strain SDS22, stronger effect = lower value 0.973 | locus YKL203C, strain TOR2, stronger effect = lower value 0.764 | locus YLR133W, strain CKI1, stronger effect = lower value 0.813 | locus YLR403W, strain SFP1, stronger effect = lower value 0.784 | locus YMR001C, strain CDC5, stronger effect = lower value 0.969 | locus YMR205C, strain PFK2 (second series), stronger effect = lower value 0.78 | locus YMR277W, strain FCP1, stronger effect = lower value 0.963 | locus YNL006W, strain LST8, stronger effect = lower value 0.977 | locus YNL020C, strain ARK1, stronger effect = lower value 0.788 | locus YNL161W, strain CBK1, stronger effect = lower value 0.977 | locus YNL207W, strain RIO2, stronger effect = lower value 0.964 | locus YNL222W, strain SSU72, stronger effect = lower value 0.972 | locus YNL307C, strain MCK1 (second series), stronger effect = lower value 0.797 | locus YOL078W, strain AVO1, stronger effect = lower value 0.969 | locus YOL136C, strain PFK27, stronger effect = lower value 0.738 | locus YOR061W, strain CKA2, stronger effect = lower value 0.788 | locus YOR119C, strain RIO1, stronger effect = lower value 0.78 | locus YOR329C, strain SCD5, stronger effect = lower value 0.981 | locus YPL204W, strain HRR25, stronger effect = lower value 0.759 | locus YPL209C, strain IPL1, stronger effect = lower value 0.976 | locus YPR025C, strain CCL1, stronger effect = lower value 0.978 | locus YPR106W, strain ISR1, stronger effect = lower value 0.976 | locus YPR111W, strain DBF20, stronger effect = lower value 0.966 | strain NNK1, stronger effect = lower value 0.947 | strain TSCII, stronger effect = lower value 0.975
active: locus YER123W, strain YCK3, stronger effect = lower value 0.568 | locus YER133W, strain GLC7, stronger effect = lower value 0.712 | locus YGR052W, strain FMP48, stronger effect = lower value 0.567 | locus YHR030C, strain SLT2, stronger effect = lower value 0.499 | locus YJR066W, strain TOR1 (second series), stronger effect = lower value 0.601 | locus YKL048C, strain ELM1, stronger effect = lower value 0.721 | locus YKL101W, strain HSL1, stronger effect = lower value 0.701 | locus YLR113W, strain HOG1, stronger effect = lower value 0.369 | locus YML070W, strain DAK1, stronger effect = lower value 0.618 | locus YNL183C, strain NPR1, stronger effect = lower value 0.553 | locus YOR231W, strain MKK1, stronger effect = lower value 0.525 | locus YPL031C, strain PHO85, stronger effect = lower value 0.639 | locus YPL153C, strain RAD53, stronger effect = lower value 0.552 | locus YPL256C, strain CLN2, stronger effect = lower value 0.546
